Experimental data as given in PubChem BioAssay (Tox21).
Records with an inconclusive call do not appear. Activity calls are given as the source filed them. Unless noted, calls come from the whole dose curve; as a rule, active = well fitted curve in the direction sought with a large enough effect in the repeat runs; inconclusive = weak or mixed curves; inactive = no such curve, though single readings can be large; an effect the other way counts as inactive or inconclusive.

Key:
[1] = A CellTox Green Cytotoxicity Assay to monitor cytotoxicity in HepG2 cells - 8 hour (AID 1224890); note: nearly all actives have a fitted effect of over 45% in size
How it was run: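 Fluorescent DNA-binding dye, 600 HepG2 cells/well, 5 h preincubation then compound in DMSO; same plates read at 0–40 h, 37 C.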

[2] = qHTS assay to identify small molecule antagonists of the estrogen receptor alpha (ER-alpha) signaling pathway using the BG1 cell line in the presence of 0.1 nM 17-beta-estradiol - cell viability counter screen (AID 1259241); note: nearly all actives have a fitted effect of over 40% in size
How it was run: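 Live-cell protease activity (CellTiter-Fluor fluorescence, 30 min) was read in the same wells after VM7Luc4E2 cells had been exposed to compounds with 0.1 nM 17beta-estradiol for 22 hr at 37C.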

[3] = qHTS assay to identify small molecule antagonists of the androgen receptor (AR) signaling pathway using the MDA cell line in the presence of 0.5 nM R1881 - cell viability counter screen (AID 1259242); note: nearly all actives have a fitted effect of over 45% in size
How it was run: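 Human breast carcinoma MDA-kb2 cells, cultured without CO2, receive compounds alongside 0.5 nM (final) R1881 agonist. After 16 hr at 37C, viability is taken as live-cell protease signal.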

[4] = target: Estrogen receptor (Homo sapiens) (UniProt P03372); assay: qHTS assay to identify small molecule antagonists of the estrogen receptor alpha (ER-alpha) signaling pathway using the BG1 cell line in the presence of 0.1 nM 17-beta-estradiol (AID 1259244); note: nearly all actives have a fitted effect of over 50% in size
Chain of Estrogen receptor (Homo sapiens) (P03372 whole entry, looked up): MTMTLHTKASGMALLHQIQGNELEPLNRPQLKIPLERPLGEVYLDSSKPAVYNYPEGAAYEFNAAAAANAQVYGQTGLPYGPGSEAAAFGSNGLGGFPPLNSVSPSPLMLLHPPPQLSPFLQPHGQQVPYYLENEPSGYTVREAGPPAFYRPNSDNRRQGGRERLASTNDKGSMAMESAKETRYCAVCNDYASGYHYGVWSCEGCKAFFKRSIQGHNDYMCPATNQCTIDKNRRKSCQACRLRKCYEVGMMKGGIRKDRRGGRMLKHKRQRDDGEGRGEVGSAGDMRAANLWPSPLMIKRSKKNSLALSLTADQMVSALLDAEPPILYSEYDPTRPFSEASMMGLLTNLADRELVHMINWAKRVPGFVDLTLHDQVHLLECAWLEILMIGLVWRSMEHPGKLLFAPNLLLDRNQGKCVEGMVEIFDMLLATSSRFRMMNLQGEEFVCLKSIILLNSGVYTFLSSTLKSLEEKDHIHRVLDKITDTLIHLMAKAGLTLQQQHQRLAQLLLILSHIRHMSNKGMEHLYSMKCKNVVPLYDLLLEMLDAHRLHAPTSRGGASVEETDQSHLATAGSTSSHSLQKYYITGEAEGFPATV
How it was run: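 Seeding of stripped-serum-adapted VM7Luc4E2 cells, 24 h attachment, compound transfer, then 0.1 nM final 17beta-estradiol; after 22 h incubation, ONE-Glo reagent and luminescence reading.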

[5] = qHTS assay to identify small molecule HDAC inhibitors (AID 1259364); note: potency is the fitted concentration of half-maximal effect;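 note: wild-type HCT-116 cells with endogenous class I/II HDAC activity; nearly all actives have a fitted effect of over 45% in size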; for activity change, negative = inhibition: top concentration of the series differs between compounds
How it was run: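 After a 2 hr compound incubation (37C, 5% CO2), HCT-116 cells seeded at 1,500/well the day before received HDAC-Glo reagent; signal read as luminescence after 30 min at room temperature.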

[6] = qHTS assay to identify small molecule agonists of the sonic hedgehog signaling (Shh) pathway - cell viability counter screen (AID 1259366); note: nearly all actives have a fitted effect of over 50% in size
How it was run: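 CellTiter-Fluor fluorescence read-out, 1 hr at 37C, added after 23hr compound exposure. Cells: 3T3 Gli1-Luc, an NIH/3T3 clone with stably integrated Gli1-Luc reporter, plated 4hr before compound.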

[7] = qHTS assay to identify small molecule antagonists of the sonic hedgehog signaling (Shh) pathway - cell viability counter screen (AID 1259367); note: nearly all actives have a fitted effect of over 55% in size
How it was run: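 Conditioned medium drove Shh signaling in 3T3 Gli1-Luc cells exposed to compounds at 37C and 5% CO2. Viability was determined from CellTiter-Fluor fluorescence, with reagent incubated 1 hr after 23 hr of treatment.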

[8] = qHTS assay to identify small molecule HDAC inhibitors - cell viability counter screen (AID 1259365); note: series mostly up to about 92 µM; nearly all actives have a fitted effect of over 50% in size
How it was run: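 HCT-116 (wild type), 1,500 cells/well, overnight 37C/5% CO2; compound in DMSO 2hr; CellTiter-Glo 30min RT; luminescence read.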

[9] = qHTS assay to identify small molecule phospholipidosis (PLD) inducers (AID 1259344; active = well fitted curve in the direction sought with a large enough effect; an effect the other way counts as inactive or inconclusive)
How it was run: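 After 4 h attachment on collagen I, HepG2 cells were dosed with compound alongside LipidTOX Red, kept 24 h at 37 C, fixed, and imaged for lamellar phospholipid pits.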

[10] = target: Androgen receptor (Homo sapiens) (UniProt P10275); assay: qHTS assay to identify small molecule antagonists of the androgen receptor (AR) signaling pathway using the MDA cell line in the presence of 0.5 nM R1881 (AID 1259243); note: nearly all actives have a fitted effect of over 50% in size
Chain of Androgen receptor (Homo sapiens) (P10275 whole entry, looked up): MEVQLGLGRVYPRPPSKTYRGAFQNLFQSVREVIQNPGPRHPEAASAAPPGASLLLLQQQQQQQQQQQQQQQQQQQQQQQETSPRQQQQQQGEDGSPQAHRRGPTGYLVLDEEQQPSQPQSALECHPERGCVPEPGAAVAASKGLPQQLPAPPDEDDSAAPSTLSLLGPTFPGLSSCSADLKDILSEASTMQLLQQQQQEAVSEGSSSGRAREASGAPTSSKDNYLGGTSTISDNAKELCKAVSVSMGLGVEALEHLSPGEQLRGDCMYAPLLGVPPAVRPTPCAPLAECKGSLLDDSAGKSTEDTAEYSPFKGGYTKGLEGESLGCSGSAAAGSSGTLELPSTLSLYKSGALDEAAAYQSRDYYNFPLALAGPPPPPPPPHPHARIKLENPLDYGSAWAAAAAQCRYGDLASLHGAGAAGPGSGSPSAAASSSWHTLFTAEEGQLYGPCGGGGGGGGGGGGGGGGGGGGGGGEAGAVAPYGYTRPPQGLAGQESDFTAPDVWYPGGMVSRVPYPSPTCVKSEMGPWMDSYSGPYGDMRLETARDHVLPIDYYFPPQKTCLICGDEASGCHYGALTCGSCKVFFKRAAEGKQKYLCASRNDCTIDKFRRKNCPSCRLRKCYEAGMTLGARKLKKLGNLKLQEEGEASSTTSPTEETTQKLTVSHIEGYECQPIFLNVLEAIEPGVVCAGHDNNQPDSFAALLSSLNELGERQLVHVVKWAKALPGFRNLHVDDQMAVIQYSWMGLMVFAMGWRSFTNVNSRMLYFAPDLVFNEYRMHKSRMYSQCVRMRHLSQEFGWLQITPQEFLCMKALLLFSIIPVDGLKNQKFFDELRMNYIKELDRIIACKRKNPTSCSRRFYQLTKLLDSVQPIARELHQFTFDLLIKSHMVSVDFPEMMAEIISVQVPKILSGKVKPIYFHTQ
How it was run: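 Cells: MDA-kb2 (MMTV-luc). Stimulus: 0.5 nM R1881. Time: 16 hr, 37C, no CO2. Detection: ONE-Glo luminescence after 30 min at RT.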
% is set by controls: 0 for no effect and ±100 for the full control effect.

C[C@H]1C[C@H]2[C@@H]3CCC4=CC(=O)C=C[C@]4(C)[C@@]3(F)[C@@H](O)C[C@]2(C)[C@@]1(O)C(=O)COP(=O)(O)O
inactive: Potency [1] | Potency [2] | Potency [3] | Potency [4] | Potency [5] | Potency [6] | Potency [7]

C=CC(=O)NC(C)(C)C
inactive: Potency [1] | Potency [2] | Potency [3] | Potency [5] | outcome [8] | Potency [6]

CC(C)(C)NCC(O)COc1ccc(NC(=O)NC2CCCCC2)cc1 (stereo not drawn)
inactive: Potency [1] | Potency [2] | Potency [3] | Potency [9] | Potency [5] | outcome [8] | Potency [6] | Potency [7]

Cc1c(Nc2ncccc2C(=O)O)cccc1C(F)(F)F
inactive: Potency [1] | Potency [2] | Potency [3] | Potency [9] | outcome [8] | Potency [6]

CC(C)(C)c1cc(C=O)cc(C(C)(C)C)c1O
inactive: Potency [1] | Potency [2] | Potency [3] | Potency [4] | Potency [5] | Potency [6] | Potency [7]

CO[C@@H]1COCC[C@@H]1N[C@@H]1CC[C@@](C(=O)N2CCc3ncc(C(F)(F)F)cc3C2)(C(C)C)C1
inactive: Potency [1] | Potency [2] | Potency [3] | Potency [5] | outcome [8] | Potency [6]

COC(=O)C(C)(C)C
inactive: Potency [1] | Potency [2] | Potency [3] | Potency [5] | outcome [8] | Potency [6] | Potency [7]

CC(=O)CC/C=C(\C)CC/C=C(\C)CC/C=C(\C)CCC=C(C)C
inactive: Potency [1] | Potency [2] | Potency [3] | Potency [9] | Potency [5] | outcome [8] | Potency [6] | Potency [7]

CC(Cc1ccccc1)(NC(=O)CN)c1ccccc1 (stereo not drawn)
inactive: Potency [1] | Potency [2] | Potency [3] | Potency [9] | Potency [5] | outcome [8] | Potency [6] | Potency [7]

CC(O)C(C)O (stereo not drawn)
inactive: Potency [1] | Potency [2] | Potency [3] | Potency [5] | outcome [8] | Potency [6] | Potency [7]

O=C(O)c1ccccc1-n1cc(C(=O)O)c(=O)c2cc(Nc3c(F)cc(F)cc3Cl)c(Cl)cc21
inactive: Potency [1] | Potency [2] | Potency [3] | Potency [5] | outcome [8] | Potency [6]

O=C(O)c1ccc2cc(O)ccc2c1
inactive: Potency [1] | Potency [2] | Potency [3] | Potency [5] | outcome [8] | Potency [6] | Potency [7]

C[C@H](CN1CCCC1)C(=O)c1ccc(C(F)(F)F)cc1
inactive: Potency [1] | Potency [2] | Potency [3] | Potency [9] | Potency [5] | outcome [8] | Potency [6] | Potency [7]

C1=COCCC1
inactive: Potency [1] | Potency [2] | Potency [3] | Potency [5] | outcome [8] | Potency [6] | Potency [7]

CC1=C(C)C(=O)C(CCCCC#CCCCC#CCO)=C(C)C1=O
inactive: Potency [1] | Potency [2] | Potency [3] | Potency [9] | Potency [5] | outcome [8] | Potency [6] | Potency [7]

O=[N+]([O-])c1ccc(Cl)cc1Cl
inactive: Potency [1] | Potency [2] | Potency [3] | Potency [5] | outcome [8] | Potency [6]

Cc1c(-c2cccnc2)c2ccccc2n1CCCCC(=O)O
inactive: Potency [1] | Potency [2] | Potency [3] | Potency [5] | outcome [8] | Potency [6] | Potency [7]

Nc1ccc(C(=O)Oc2ccccc2)c(O)c1
inactive: Potency [1] | Potency [2] | Potency [3] | Potency [9] | Potency [6] | Potency [7]

COC(=O)c1cc(Cl)ccc1[N+](=O)[O-]
inactive: Potency [1] | Potency [2] | Potency [3] | Potency [4] | Potency [5] | Potency [6] | Potency [7]

OCCOc1cccc(OCCO)c1
inactive: Potency [1] | Potency [2] | Potency [3] | outcome [8] | Potency [6] | Potency [7]
active: Potency [5] 24.3 µM

CCOC(C)OCC
inactive: Potency [1] | Potency [2] | Potency [3] | Potency [9] | Potency [5] | outcome [8] | Potency [6] | Potency [7]

CC(=O)Nc1ccn(C2COC(COC(=O)c3ccccc3)O2)c(=O)n1 (stereo not drawn)
inactive: Potency [1] | Potency [2] | Potency [3] | PLD induction [9] 1.43% [at 1.53 µM] | Potency [5] | outcome [8] | Potency [6] | Potency [7]

CC(=O)c1ccc(Cl)c(Cl)c1Cl
inactive: Potency [1] | Potency [2] | Potency [3] | Potency [5] | outcome [8] | Potency [6]

CNc1ccccc1
inactive: Potency [1] | Potency [2] | Potency [3] | Potency [5] | outcome [8] | Potency [6]

CC1=CC(=C(c2ccc(N)cc2)c2ccc(N)cc2)C=CC1=N
inactive: cytotoxicity increase [1] 1.46% [at 6.97 µM] | activity change, negative = cytotoxicity [2] -17.9% [at 8.39 µM] | viability change, negative = cytotoxic [3] -23% [at 8.39 µM] | Potency [9] | activity change, negative = inhibition [5] -3.34% [at 8.39 µM] | activity change, negative = cytotoxicity [8] -17.7% [at 8.39 µM] | viability change, negative = cytotoxic [7] -16.1% [at 8.39 µM]

Cc1ccc(S(=O)(=O)NC(=O)NC2CCCC2)cc1
inactive: Potency [1] | Potency [2] | Potency [3] | Potency [9] | Potency [5] | outcome [8] | Potency [6]

CCCC1CCCC(=O)O1 (stereo not drawn)
inactive: Potency [1] | Potency [2] | Potency [3] | Potency [5] | outcome [8] | Potency [6]

SCCOCCOCCS
inactive: Potency [1] | Potency [2] | Potency [3] | Potency [4] | Potency [5] | Potency [6] | Potency [7]

O=C1c2ccccc2C(=O)C1c1ccc2ccccc2n1
active: Potency [5] 1.91 µM
inactive: Potency [1] | Potency [2] | Potency [3] | outcome [8] | Potency [6] | Potency [7]

Cc1cc(C)n(CO)n1
inactive: Potency [1] | Potency [2] | Potency [3] | Potency [5] | outcome [8] | Potency [6]

CC(COc1ccccc1)NC(C)C(O)c1ccc(O)cc1 (stereo not drawn)
inactive: Potency [1] | Potency [2] | Potency [3] | Potency [9] | Potency [5] | Potency [6] | Potency [7]

Nc1nc(Cl)nc2c1ncn2[C@H]1C[C@H](O)[C@@H](CO)O1
inactive: Potency [1] | Potency [2] | Potency [3] | Potency [9] | Potency [5] | outcome [8] | Potency [6] | Potency [7]

C/C=C1\[C@H]2C=C(C)C[C@]1(N)c1ccc(=O)[nH]c1C2
inactive: Potency [1] | Potency [2] | Potency [3] | Potency [9] | Potency [5] | outcome [8] | Potency [6] | Potency [7]

CCCCCCCCOCCCN
inactive: Potency [1] | Potency [2] | Potency [10] | Potency [4] | Potency [5] | outcome [8]

CC(=O)Nc1ccccc1O
inactive: Potency [1] | Potency [2] | Potency [3] | Potency [5] | Potency [6] | Potency [7]

CC(C)(Cc1c[nH]c2ccccc12)NCC(O)COc1ccccc1C#N (stereo not drawn)
inactive: Potency [1] | Potency [2] | Potency [3] | Potency [5] | outcome [8] | Potency [7]
